Source: PubChem (National Center for Advancing Translational Sciences (NCATS))
The list is not random: actives were taken first. Their share in the collection is about 9.4%.
Pf growth 96h = P. falciparum growth inhibition at 96 hours | P. falciparum luciferase reporter growth, 96 h | Potency, µM (series often up to 28.7 µM), inactives show top-dose activity change, negative = inhibition, most hits filed as inhibitors | actives 6.9% (n = 320,000); also: % is scaled to controls: 0 for no effect and ±100 for the full control effect
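Infected RBCs, 2% Hct / 0.05% parasitemia final; luciferase-reporter P. falciparum; cpd 96 h, 37 C, 5% CO2; luciferase detection reagent; luminescence.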
AMA1-RON2 inh = inhibitors of Plasmodium falciparum AMA1-RON2 interaction | AlphaScreen AMA1-biotinylated RON2 peptide binding | Potency, µM (doses to about 58.2 µM), for the others: at the highest dose activity change, negative = inhibition, hits mostly inhibitors | actives 0.2% (n = 360,000);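 also: 0% = vehicle wells and -100% = peptide control; nearly all actives have a fitted effect of over 45% in size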
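AMA1 (3D7) with his tag at 25 nM final met compounds first, then biotinylated RON2 peptide at 25 nM; detection used donor plus acceptor beads, 10 µg/mL apiece, read by AlphaScreen after 30 min at room temperature.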
SARS PLP yeast = SARS-CoV PLP inhibition in yeast | S. cerevisiae expressing SARS-CoV PLpro, growth rescue | AID 485353 | Potency, µM (top dose mostly 32.9 µM), for inactives: top-dose activity, positive = growth rescue, most hits filed as activators | actives 0.19% (n = 330,000); calls by dose curve; also: 0% is about no effect; nearly all actives have a fitted effect of over 55% in size
Pf growth 48h = inhibits P. falciparum growth in the first generation, 48 h; AID 504832; Potency, µM (titrated, usually from 28.7 µM), for the others: at the top dose activity change, negative = inhibition, hits mostly inhibitors; P. falciparum luciferase growth in erythrocytes, 48 h; actives 5.9% (n = 310,000); also: % is scaled to controls: 0 for no effect and ±100 for the full control effect
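A one-generation exposure of luciferase-tagged malaria parasites in RPMI 1640/Albumax erythrocyte culture, 37 C and 5% CO2. Inhibition is inferred from decreased luminescence after adding detection reagent.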
Starred values were filed as active, the others as inactive; ? = inconclusive; / = not tested or not shown; [ ] = remark or other dose. Unless noted, calls follow the shape of the dose curve; as a rule, active = well fitted curve in the direction sought with a large enough effect; inconclusive = small, poorly fitted or top-dose-only effect, or another doubt; inactive = no such curve, though single readings can be large; an effect the other way counts as inactive or inconclusive. Potency is read from the fitted curve at half-maximal effect.

SMILES	Pf growth 96h	AMA1-RON2 inh	SARS PLP yeast	Pf growth 48h
C=CCc1ccccc1OCC(O)CN1CCN(c2ccc(OC)cc2)CC1 (centres undefined)	6.6µM*	?	?	1%
COc1ccc(S(=O)(=O)N2CCC(C(=O)NC3CCCCC3)CC2)cc1C	?	-1%	0%	4%
CN(CC(=O)O)S(=O)(=O)c1cc(Cl)ccc1Cl	-5%	7%	12%	21%
CCCC(=O)c1cc(F)c(N2CCN(S(=O)(=O)c3ccccc3)CC2)cc1C	74%	13%	5%	?
CSc1nc(S(=O)(=O)c2ccc(C)cc2)c(Cl)s1	?	-3%	-1%	12µM*
CNc1nc(NCc2ccccc2)c2ccccc2n1	?	0%	-6%	1.2µM*
CCCC(=O)c1cc2c(cc1NC(=O)c1ccccc1F)OCCO2	12µM*	-1%	-2%	?
O=C(c1cccc(Br)c1)c1cn(-c2ccccc2)nc1C(=O)c1ccccc1	?	-4%	7%	4.7µM*
COc1ccc(-c2csc3ncnc(N4CCN(CCO)CC4)c23)cc1	-28%	-10%	0%	-10%
O=C(c1cccnc1)C1CCCN(Cc2nc(-c3cnccn3)no2)C1 (centres undefined)	-5%	4%	-1%	32%
COc1cccc(NC(=O)C2C3C=CC4(O3)C2C(=O)N(CCCN2CCCC(C)C2)C4C(=O)NC2CCCCC2C)c1 (centres undefined)	10µM*	2%	-1%	-17%
O=C(CCOc1ccccc1)Nc1ccccc1	12µM*	9%	-3%	17%
CN(C)CCCNc1nc(-c2ccccc2)nc2ccccc12	?	-2%	1%	?
C[N+](C)(N)CCOC(=O)C(O)(c1ccccc1)C1CCCCC1 (centres undefined)	/	-8%	/	/
COc1ccc(S(=O)(=O)N2CCN(S(=O)(=O)c3ccc(C(F)(F)F)cc3)CC2)cc1C	12µM*	-8%	1%	1%
Cc1ccc(Nc2ncnc3c2nnn3Cc2ccccc2)cc1	-46%	12%	-3%	67%
CN(C(=O)c1ccccn1)c1nnc(-c2cccnc2)s1	-1%	43%	-8%	15%
COc1ccc2cc1Oc1ccc(cc1)CC1c3c(cc(OC)c4c3Oc3cc5c(cc3O4)CCNC5C2)CCN1C (centres undefined)	0.33µM*	14µM*	0%	0.52µM*
CCCCNc1nc(NCc2ccccc2)nc2ccccc12	/	-3%	/	/
COCc1nc2oc3ccc(C)cc3c(=O)c2cc1C(=O)OC	130%	-29%	0%	108%
N#CC1=C(N)Oc2cc(O)ccc2C1c1cccs1 (centres undefined)	/	-6%	7%	/
O=C(OC(C(=O)Nc1ccc(Cl)cc1C(F)(F)F)c1ccccc1)c1c(Cl)cccc1Cl (centres undefined)	0%	-1%	-3%	12µM*
Cc1nc(C(=O)N2CCc3c([nH]c4ccccc34)C2c2cc(F)ccc2F)cs1 (centres undefined)	28%	-12%	-1%	10µM*
COc1cccc(C(=O)OC(C)CN2CCCC2)c1 (centres undefined)	4.1µM*	6%	-3%	-4%
C=CCc1ccccc1OCC(O)CN1CCOCC1 (centres undefined)	/	-20%	/	/
SMILES	Pf growth 96h	AMA1-RON2 inh	SARS PLP yeast	Pf growth 48h
CCN(CC)CCCNC(=O)c1sc2ncn(CC(=O)Nc3ccc(C)c(Cl)c3)c(=O)c2c1C	-5%	13%	-4%	13µM*
Cc1cc(NC(=O)CSc2cn(CCNC(=O)c3ccc(Cl)cc3)c3ccccc23)no1	-60%	-5%	?	-15%
Fc1ccccc1CSc1nc2ncc(Br)cc2[nH]1	13µM*	8%	-1%	/
O=C1CCCC(=O)N1c1ccc(O)cc1	12µM*	3%	0%	34%
Cc1cc(C(=O)NCC(=O)OC(C(=O)Nc2cc(C(F)(F)F)ccc2Cl)c2ccccc2)ccc1[N+](=O)[O-] (centres undefined)	?	-12%	-3%	/
COc1cccc(C(=O)N2CCN(C(=O)C3CC3)CC2)c1	12µM*	-2%	9%	10%
c1cc2c3c(cccc3c1)C(N1CCCCCC1)=N2	1%[5.75 µM]	11%	1%	-6%
Cc1ccccc1NC(=O)N1C2CCCC1CC(NC(=O)C(C)(C)C)C2 (centres undefined)	12µM*	16%	5%	0%
CCn1cc(C(=O)O)c(=O)c2cc(F)c(N3CCN(S(=O)(=O)c4ccc(NC(C)=O)cc4)CC3)cc21	?	52%	4%	6.6µM*
O=C(NC(Nc1ncc(S(=O)(=O)c2ccc([N+](=O)[O-])cc2)s1)(C(F)(F)F)C(F)(F)F)c1ccc(Cl)cc1	/	-6%	-18%	9.3µM*
COc1ccc(-n2nnnc2-c2cccnc2)cc1	9.3µM*	64%	-9%	0%
Cc1ccc(CNC(=O)c2ccc(N3CCC4(CC3)CC(c3ccccc3)=NO4)c(NC(=O)c3ccccc3)c2)cc1	?	-2%	-3%	4.7µM*
Cc1ccc(S(=O)(=O)/N=C2\C=C(NS(=O)(=O)c3ccccc3)C(=O)c3ccccc32)cc1	/	-18%	/	/
Cc1nn(C)cc1CN(C)C(=O)c1nn2c(c1Br)NC(c1cccs1)CC2C(F)(F)F (centres undefined)	5.2µM*	-2%	0%	13µM*
Cn1nnc2c[n+](CC(=O)c3ccc4ccccc4c3)cc(Br)c21	?	17%	3%	12µM*
O=C(CCCCCN1C(=O)c2ccccc2C1=O)Nc1ccccc1	-7%	-2%	8%	/
Cc1ccc2nc(C)cc(C(=O)N3CCCC(N4CCN(c5ccccc5C)CC4)C3)c2c1 (centres undefined)	1%	12%	-1%	12µM*
COCC(C)NCc1ccccc1C (centres undefined)	12µM*	5%	1%	10%
Cc1ccnc(NC(=O)Cn2c(=O)oc3cc(S(=O)(=O)N4CCCC4)ccc32)c1	64%	-4%	3%	9%
CC(C)CC1(C)NC(=O)N(CC(=O)Nc2ccc(F)c(F)c2F)C1=O (centres undefined)	/	18%	-12%	/
COc1ccc(NC(=O)c2ccc(Cl)c(NC(=O)c3ccncc3)c2)cc1	0%	/	-2%	8%
CCCOC(=O)c1ccc(NC(=O)C(CC)CC)cc1	2%	1%[11.6 µM]	-9%	89%
O=C(Nc1c2ccccc2nc2ccccc12)C(Cl)(Cl)Cl	36%	6%	-35%	1µM*
Cc1nn(C)c(C)c1CN(C)C(=O)c1cc2n(n1)C(C(F)(F)F)CC(c1cccs1)N2 (centres undefined)	9.3µM*	2%	5%	?
COc1ccc(CC(=O)NCC2CCCN(Cc3cccc(C(F)(F)F)c3)C2)cc1 (centres undefined)	159%	26%	-4%	0%
Cn1c(=O)oc2cc(S(=O)(=O)N3CCCc4ccccc43)ccc21	55%	2%	6%	/
O=C(CSc1nc2nn(-c3ccccc3)c(=O)c-2c2n1CCCCC2)NCCCc1ccccc1	?	4%	0%	9.3µM*
COC(=O)C1=NN(c2ccccc2)C2(S1)S/C(=C\c1ccccc1)C(=O)N2c1ccccc1 (centres undefined)	/	-21%	-9%	13µM*
O=C(CCCC(=O)c1ccccc1)Nc1ccc(O)cc1	10µM*	0%	-1%	-15%
